Source: PubChem BioAssay (Broad Institute)
The full list was thinned out, with hits kept by preference.
miR122 inh – miR-122 suppressors via Renilla sensor increase, primary screen, cell-based, Huh7 psiCHECK-miR122, Renilla luciferase, single point; 48 h; activation, % at 12.5 µM; 340,000 compounds, 0.14% hits;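 active means mean activation of 30% or more, with every replicate also reaching 30%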;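 further: higher luciferase signal means stronger suppression of miR-122 activity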
Of the large screens only hits and unclear results are named; the others gave an inactive call.

C[C@@H]1CN([C@H](C)CO)S(=O)(=O)c2ccc(C#Cc3ccccc3)cc2O[C@@H]1CN(C)S(=O)(=O)c1ccccc1F	none
COc1cccc(-c2ccc3c(c2)O[C@H](CN(C)C(=O)C2CCCCC2)[C@H](C)CN([C@H](C)CO)S3(=O)=O)c1	none
COCC#Cc1cnc2c(c1)C(=O)N([C@@H](C)CO)C[C@@H](C)[C@H](CN(C)C(=O)Nc1c(C)noc1C)O2	none
CO[C@H]1CN(C)C(=O)c2cc(NS(=O)(=O)c3ccccc3)ccc2OC[C@H](C)N(C)C[C@H]1C	none
CO[C@@H]1CN(C)C(=O)c2cc(NC(C)=O)ccc2OC[C@@H](C)N(C(=O)CN(C)C)C[C@@H]1C	none
C/C=C/c1ccc2c(c1)O[C@@H](CN(C)C(=O)c1ccc3c(c1)OCO3)[C@H](C)CN([C@@H](C)CO)S2(=O)=O	none
COc1ccc(C(=O)Nc2ccc3c(c2)OC[C@@H](C)N(C)C[C@@H](C)[C@@H](OC)CN(C)C3=O)cc1	none
C[C@H](CO)N1C[C@H](C)[C@H](CN(C)C(=O)c2cccnc2)Oc2cc(/C=C/c3ccccc3)ccc2S1(=O)=O	none
C[C@@H]1CN([C@@H](C)CO)C(=O)c2cc(C#Cc3ccccn3)cnc2O[C@@H]1CN(C)CC1CCOCC1	none
Cc1ccc(-c2ccc3c(c2)O[C@H](CN(C)Cc2cncnc2)[C@H](C)CN([C@@H](C)CO)S3(=O)=O)cc1	miR122 inh 57
C[C@H](CO)N1C[C@H](C)[C@H](CN(C)C(=O)c2ccccc2F)Oc2ncc(C#Cc3ccc(F)cc3)cc2C1=O	none
COCC#Cc1ccc2c(c1)O[C@H](CN(C)C(C)=O)[C@@H](C)CN([C@@H](C)CO)S2(=O)=O	none
CC(C)C#Cc1ccc2c(c1)O[C@H](CN(C)C(=O)CC1CC1)[C@@H](C)CN([C@H](C)CO)S2(=O)=O	none
COc1cccc(NC(=O)N(C)C[C@@H]2Oc3cc(C#Cc4ccccc4)ccc3S(=O)(=O)N([C@H](C)CO)C[C@H]2C)c1	none
C[C@@H]1CN([C@@H](C)CO)S(=O)(=O)c2ccc(C#C[C@@H](C)O)cc2O[C@H]1CN(C)CC1CCOCC1	none
C[C@H](CO)N1C[C@H](C)[C@@H](CN(C)C(=O)c2ccccc2F)Oc2ncc(C#Cc3ccc(F)cc3)cc2C1=O	none
COCC#Cc1ccc2c(c1)O[C@@H](CN(C)Cc1cncnc1)[C@@H](C)CN([C@H](C)CO)S2(=O)=O	none
COc1ccc(NC(=O)c2cccc(S(=O)(=O)Nc3ccc(Br)cc3)c2)cn1	none
COCC#Cc1cnc2c(c1)C(=O)N([C@@H](C)CO)C[C@H](C)[C@H](CN(C)Cc1ccccc1)O2	none
Cc1ccccc1-c1ccc2c(c1)O[C@@H](CN(C)C(=O)Nc1ccccc1)[C@@H](C)CN([C@H](C)CO)S2(=O)=O	none
C[C@@H]1CN([C@H](C)CO)C(=O)c2cc(C#Cc3ccccn3)cnc2O[C@@H]1CN(C)C(=O)CCN1CCCCC1	none
C[C@H]1CN([C@@H](C)CO)C(=O)c2cc(C#Cc3cccc(F)c3)cnc2O[C@@H]1CN(C)C(=O)C1CC1	none
CO[C@@H]1CN(C)C(=O)c2cc(NC(=O)c3ccc(F)cc3)ccc2OC[C@H](C)N(C)C[C@@H]1C	none
CCCNC(=O)C[C@@H]1CC[C@@H]2[C@H](COc3ccc(NS(=O)(=O)c4ccccc4C)cc3C(=O)N2C)O1	miR122 inh 67
C[C@H](CO)N1C[C@H](C)[C@H](CN(C)CC2CCOCC2)Oc2ncc(C3=CCCCC3)cc2C1=O	none
C[C@@H]1CN([C@@H](C)CO)S(=O)(=O)c2ccc(-c3ccccc3)cc2O[C@H]1CN(C)Cc1ccccc1C(=O)O	none
C[C@H](CO)N1C[C@H](C)[C@H](CN(C)C(=O)C2CCOCC2)Oc2ncc(-c3ccncc3)cc2C1=O	none
CO[C@H]1CN(C)C(=O)c2cc(NC(=O)Cc3ccccc3)ccc2OC[C@H](C)N(C)C[C@H]1C	none
Cc1ccc(S(=O)(=O)N(C)C[C@@H]2Oc3cc(-c4cccc(F)c4)ccc3S(=O)(=O)N([C@@H](C)CO)C[C@H]2C)cc1	none
C[C@H]1CN([C@@H](C)CO)C(=O)c2cccc(NS(=O)(=O)c3cccs3)c2O[C@@H]1CN(C)Cc1ccc(C(F)(F)F)cc1	none
CN1C(=O)c2cc(NC(=O)c3ccc(C(F)(F)F)cc3)ccc2OC[C@H]2O[C@H](CC(=O)NC3Cc4ccccc4C3)CC[C@@H]21	miR122 inh 63
C[C@@H]1CN([C@H](C)CO)C(=O)c2cc(/C=C/c3ccccc3)cnc2O[C@@H]1CN(C)C(=O)c1cccnc1	none
Cc1ccccc1-c1ccc2c(c1)O[C@@H](CN(C)C(=O)Nc1ccccc1)[C@@H](C)CN([C@@H](C)CO)S2(=O)=O	none
CCCCc1cc(=O)oc2cc(C)cc(OC(C)C(=O)O)c12 (stereo not drawn)	miR122 inh 31.7
COc1cccc(-c2ccc3c(c2)O[C@H](CN(C)C(=O)C2CCOCC2)[C@H](C)CN([C@@H](C)CO)S3(=O)=O)c1	miR122 inh 39
CCC(=O)N1[C@H](CO)[C@H](c2ccccc2)[C@@H]1CN(CC)C(=O)c1cccc(F)c1	none
C[C@@H]1CN([C@@H](C)CO)C(=O)c2cc(C#CC3(O)CCCC3)cnc2O[C@H]1CN(C)S(=O)(=O)c1ccc(F)cc1	none
C[C@H](CO)N1C[C@H](C)[C@@H](CN(C)Cc2ccc(Oc3ccccc3)cc2)Oc2c(NC(=O)C3CCOCC3)cccc2C1=O	none
C[C@@H]1CN([C@H](C)CO)C(=O)c2cc(-c3cccc(F)c3)cnc2O[C@@H]1CN(C)S(C)(=O)=O	none
C=CCc1c(OC)ccc2ccc(=O)oc12	miR122 inh 32
COC(=O)C1=C(C)N=C2SC(C#N)=C(N)N2C1c1cc(OC)c(OC)c(OC)c1 (stereo not drawn)	miR122 inh 37.6
Clc1ccc(CSc2nnc(-c3ccncc3)o2)c(Cl)c1	miR122 inh 32.8
Cc1ccc(C(=O)C2=C(O)C(=O)N(CCCN3CCOCC3)C23C(=O)N(C)c2ccccc23)o1 (stereo not drawn)	miR122 inh 31.8
C[C@H](CO)N1C[C@H](C)[C@H](CN(C)Cc2ccccn2)Oc2cc(-c3cccnc3)ccc2S1(=O)=O	none
C[C@H]1CN([C@@H](C)CO)C(=O)c2cc(C#Cc3ccc(F)cc3)cnc2O[C@@H]1CN(C)C(=O)c1ccccc1F	none
COCC#Cc1cnc2c(c1)C(=O)N([C@H](C)CO)C[C@H](C)[C@@H](CN(C)C(=O)Nc1ccc(OC)cc1)O2	none
C[C@H]1CN([C@@H](C)CO)S(=O)(=O)c2ccc(C#Cc3cccnc3)cc2O[C@@H]1CN(C)CC1CCOCC1	none
N/C(Cc1cccc2ccccc12)=N\OC(=O)c1ccc2c(c1)OCO2	none
CCCN(C)C[C@@H]1Oc2cc(C#Cc3ccccc3F)ccc2S(=O)(=O)N([C@H](C)CO)C[C@@H]1C	none
CCC(=O)Nc1ccc2c(c1)OC[C@H](C)N(C(=O)c1ccncc1)C[C@@H](C)[C@H](OC)CN(C)C2=O	none
CO[C@@H]1CN(C)C(=O)c2ccc(NC(=O)Nc3ccccc3)cc2OC[C@H](C)N(C(C)=O)C[C@H]1C	none
CC(C)C#Cc1ccc2c(c1)O[C@@H](CN(C)C(=O)CC1CC1)[C@@H](C)CN([C@H](C)CO)S2(=O)=O	none
CCC(=O)N1[C@H](CN(CC)C(=O)c2cccc(F)c2)[C@H](c2ccccc2)[C@@H]1CO	none
C[C@@H]1CN([C@@H](C)CO)S(=O)(=O)c2ccc(/C=C/c3ccccc3)cc2O[C@@H]1CN(C)C(=O)Nc1cccc(F)c1	none
C[C@H](O)C#Cc1cnc2c(c1)C(=O)N([C@H](C)CO)C[C@@H](C)[C@H](CN(C)Cc1cncnc1)O2	none
COCC#Cc1ccc2c(c1)O[C@H](CN(C)C(=O)C1CCOCC1)[C@@H](C)CN([C@H](C)CO)S2(=O)=O	none
COc1ccc(NC(=O)/C(Cl)=C(/Cl)S(=O)(=O)Cc2ccccc2)cn1	miR122 inh 32
